From the supplement of paper PMC9262897, “Low-cost anti-mycobacterial drug discovery using engineered E. coli” (Nature Communications, 2022) come the findings set out here.

Where a name gives a salt, the structure may show the parent alone. ± gives the standard deviation of the averaged measurements.

Common to all, as to assay: growth (OD600 after 10 h); higher = more growth (less inhibition)
Experiment [1] deals with E. coli TESEC Alr+ wild-type control. Conditions: compound 0.1 mM; raw OD600 reference: median of DMSO wells 0.241, cell-free background 0.041. The method, then: (§1)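 TESEC Mtb Alr E. coli, or the Alr+ wild-type control, in 384-well plates with Prestwick library compounds at 0.1 mM and 1% DMSO, across arabinose induction levels of 1E3 to 1E7 nM. Growth is read as OD600 after 10 h at 37 °C in triplicate biological replicates.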

Experiment [2] deals with E. coli TESEC Mtb Alr. The settings on record: compound 0.1 mM. The method, then:
as §1

The next experiment concerns E. coli TESEC Mtb Asd. Conditions: compound 0.1 mM. The method, then: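 TESEC E. coli strains in which the native enzyme is deleted and replaced by arabinose-inducible Mtb Asd, DapB, CysH or TrpD, each grown in its selective medium. Strains were screened against the Prestwick library at 0.1 mM and 1% DMSO in 384-well format at low and high arabinose induction. Growth is read as OD600 after 10 h in triplicate.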

In experiment [3] the test system is E. coli TESEC Alr+ wild-type control. The settings on record: compound 0.1 mM; raw OD600 reference: median of DMSO wells 0.49, cell-free background 0.052. The method, then:
(§2)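 TESEC Mtb Alr E. coli (ΔaraC ΔtolC ΔentC Δalr ΔdadX, arabinose-inducible Mtb Alr) or the Alr+ wild-type control strain, grown in defined M9-fructose medium without D-alanine in 96-well plates with Prestwick library compounds at 0.1 mM and 1% DMSO. Low Alr induction is 0.1 µM arabinose and high induction is 10 mM arabinose.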

For experiment [4], the system named is E. coli TESEC Mtb Alr. Conditions: compound 0.1 mM. How it is done: as §2
This is another data set of the same source.

Setting [5] is: arabinose 1000 nM, raw OD600 reference: median of DMSO wells 0.294, cell-free background 0.041.
[6] abbreviates: arabinose 10000 nM, raw OD600 reference: median of DMSO wells 0.264, cell-free background 0.041.
Setting [7] is: arabinose 100000 nM, raw OD600 reference: median of DMSO wells 0.201, cell-free background 0.041.
[8] abbreviates: arabinose 1000000 nM, raw OD600 reference: median of DMSO wells 0.193, cell-free background 0.041.
The mark [9] stands for this setting: arabinose 10000000 nM, raw OD600 reference: median of DMSO wells 0.146, cell-free background 0.041.
The mark [10] stands for this setting: arabinose induction (level): High, raw OD600 reference: median of DMSO wells 0.331, cell-free background 0.041.
[11] abbreviates: arabinose induction (level): Low, raw OD600 reference: median of DMSO wells 0.417, cell-free background 0.041.
Where [12] appears, read: arabinose 100 nM, raw OD600 reference: median of DMSO wells 0.413, cell-free background 0.052.
Where [13] appears, read: arabinose 10000000 nM, raw OD600 reference: median of DMSO wells […], cell-free background 0.052.

Consider `CCCc1nc2c(C)cc(-c3nc4ccccc4n3C)cc2n1Cc1ccc(-c2ccccc2C(=O)O)cc1` [Telmisartan], for which the growth in experiment [1] was 0.208 ± 0.0078; with E. coli TESEC Mtb Alr [2] (setting [5]) it was 0.271 ± 0.02; with E. coli TESEC Mtb Alr [2] (setting [6]) it was 0.291 ± 0.011; in the experiment on E. coli TESEC Mtb Alr [2] (setting [7]), 0.19 ± 0.016; in the experiment with E. coli TESEC Mtb Alr [2] (setting [8]), 0.228 ± 0.0023; with E. coli TESEC Mtb Alr [2] (setting [9]) it was 0.156 ± 0.0075. The growth was determined as 0.2439 ± 0.00056 with E. coli TESEC Mtb Asd (setting [10]); 0.41 ± 0.024 in the experiment on E. coli TESEC Mtb Asd (setting [11]); 0.505 ± 0.043 in experiment [3]; 0.283 ± 0.052 in the experiment with E. coli TESEC Mtb Alr [4] (setting [12]); 0.337 ± 0.018 in the experiment on E. coli TESEC Mtb Alr [4] (setting [13]).

For the compound `CC(=O)OCC(=O)[C@@]1(O)[C@H](C)C[C@H]2[C@@H]3CCC4=CC(=O)C=C[C@]4(C)[C@@]3(F)[C@@H](O)C[C@@]21C` [Dexamethasone acetate], the growth in experiment [1] worked out at 0.167 ± 0.006; in the experiment with E. coli TESEC Mtb Alr [2] (setting [5]), 0.239 ± 0.041; with E. coli TESEC Mtb Alr [2] (setting [6]), 0.226 ± 0.007; in the experiment on E. coli TESEC Mtb Alr [2] (setting [7]), 0.192 ± 0.017; with E. coli TESEC Mtb Alr [2] (setting [8]) it was 0.119 ± 0.0023; in the experiment on E. coli TESEC Mtb Alr [2] (setting [9]), 0.1362 ± 0.00044. Also, the growth came to 0.226 ± 0.034 in the experiment on E. coli TESEC Mtb Asd (setting [10]); 0.356 ± 0.056 in the experiment with E. coli TESEC Mtb Asd (setting [11]); 0.477 ± 0.033 in experiment [3]; 0.396 ± 0.011 in the experiment with E. coli TESEC Mtb Alr [4] (setting [12]); 0.234 ± 0.018 in the experiment with E. coli TESEC Mtb Alr [4] (setting [13]).

`Cc1ccc(Cl)c(Nc2ccccc2C(=O)O)c1Cl` [Meclofenamic acid sodium salt monohydrate]: the growth worked out at 0.0491 ± 0.00067 in experiment [1]; 0.0555 ± 0.0013 in the experiment on E. coli TESEC Mtb Alr [2] (setting [5]); 0.0424 ± 0.00044 in the experiment with E. coli TESEC Mtb Alr [2] (setting [6]); 0.0566 ± 0.00087 with E. coli TESEC Mtb Alr [2] (setting [7]); 0.04353 ± 0.00038 in the experiment on E. coli TESEC Mtb Alr [2] (setting [8]); 0.0628 ± 0.001 in the experiment on E. coli TESEC Mtb Alr [2] (setting [9]). Further, the growth turned out to be 0.0702 ± 0.014 with E. coli TESEC Mtb Asd (setting [10]); 0.0796 ± 0.0032 in the experiment on E. coli TESEC Mtb Asd (setting [11]); 0.139 ± 0.011 in experiment [3]; 0.0708 ± 0.027 in the experiment with E. coli TESEC Mtb Alr [4] (setting [12]); 0.0591 ± 0.0032 with E. coli TESEC Mtb Alr [4] (setting [13]).

As for `c1ccc2c(c1)CCCc1cc(NCCN3CCOCC3)nnc1-2`, the growth in experiment [1] is 0.215 ± 0.0088; with E. coli TESEC Mtb Alr [2] (setting [5]), 0.285 ± 0.013; in the experiment with E. coli TESEC Mtb Alr [2] (setting [6]) it was 0.278 ± 0.0085; in the experiment with E. coli TESEC Mtb Alr [2] (setting [7]) it was 0.17 ± 0.029; in the experiment on E. coli TESEC Mtb Alr [2] (setting [8]), 0.149 ± 0.0053; with E. coli TESEC Mtb Alr [2] (setting [9]), 0.133 ± 0.0058. Besides, the growth is 0.194 ± 0.055 with E. coli TESEC Mtb Asd (setting [10]); 0.477 ± 0.044 with E. coli TESEC Mtb Asd (setting [11]); 0.4846 ± 0.0026 in experiment [3]; 0.4087 ± 0.0033 in the experiment on E. coli TESEC Mtb Alr [4] (setting [12]); 0.328 ± 0.03 with E. coli TESEC Mtb Alr [4] (setting [13]).

Regarding `CC(C)NCC(O)c1ccc(NS(C)(=O)=O)cc1` (stereo not drawn) [Sotalol hydrochloride], the growth in experiment [1] turned out to be 0.163 ± 0.0095; in the experiment on E. coli TESEC Mtb Alr [2] (setting [5]) it was 0.206 ± 0.0064; in the experiment with E. coli TESEC Mtb Alr [2] (setting [6]), 0.254 ± 0.0096; in the experiment with E. coli TESEC Mtb Alr [2] (setting [7]), 0.173 ± 0.025; with E. coli TESEC Mtb Alr [2] (setting [8]), 0.138 ± 0.0027; with E. coli TESEC Mtb Alr [2] (setting [9]), 0.142 ± 0.0089. Moreover, the growth amounted to 0.242 ± 0.084 in the experiment with E. coli TESEC Mtb Asd (setting [10]); 0.377 ± 0.056 in the experiment on E. coli TESEC Mtb Asd (setting [11]); 0.433 ± 0.0053 in experiment [3]; 0.402 ± 0.012 with E. coli TESEC Mtb Alr [4] (setting [12]); 0.359 ± 0.025 with E. coli TESEC Mtb Alr [4] (setting [13]).

In the case of `CS(=O)(=O)OCCCCOS(C)(=O)=O` [Busulfan], the growth in experiment [1] stood at 0.241 ± 0.017; in the experiment on E. coli TESEC Mtb Alr [2] (setting [5]), 0.287 ± 0.025; in the experiment with E. coli TESEC Mtb Alr [2] (setting [6]) it was 0.272 ± 0.0066; in the experiment with E. coli TESEC Mtb Alr [2] (setting [7]), 0.233 ± 0.026; in the experiment with E. coli TESEC Mtb Alr [2] (setting [8]), 0.184 ± 0.0057; in the experiment with E. coli TESEC Mtb Alr [2] (setting [9]), 0.139 ± 0.0018. In addition, the growth came to 0.378 ± 0.022 in the experiment with E. coli TESEC Mtb Asd (setting [10]); 0.414 ± 0.036 in the experiment with E. coli TESEC Mtb Asd (setting [11]); 0.445 ± 0.033 in experiment [3]; 0.4123 ± 0.004 with E. coli TESEC Mtb Alr [4] (setting [12]); 0.362 ± 0.029 in the experiment with E. coli TESEC Mtb Alr [4] (setting [13]).

Consider `OC(CCCN1CCCCC1)(c1ccccc1)c1ccccc1` [Diphenidol hydrochloride], for which the growth in experiment [1] is 0.227 ± 0.0039; in the experiment on E. coli TESEC Mtb Alr [2] (setting [5]), 0.278 ± 0.0057; in the experiment on E. coli TESEC Mtb Alr [2] (setting [6]) it was 0.257 ± 0.0075; with E. coli TESEC Mtb Alr [2] (setting [7]), 0.2 ± 0.02; in the experiment with E. coli TESEC Mtb Alr [2] (setting [8]), 0.162 ± 0.0026; with E. coli TESEC Mtb Alr [2] (setting [9]), 0.137 ± 0.0047. Moreover, the growth in the experiment with E. coli TESEC Mtb Asd (setting [10]) worked out at 0.262 ± 0.012; in the experiment on E. coli TESEC Mtb Asd (setting [11]), 0.488 ± 0.018; in experiment [3], 0.48 ± 0.034; with E. coli TESEC Mtb Alr [4] (setting [12]), 0.407 ± 0.008; in the experiment with E. coli TESEC Mtb Alr [4] (setting [13]), 0.345 ± 0.0049.

As to `Cc1cc(O)c(C(=O)N[C@@H](C(=O)N[C@@H]2C(=O)N3C(C(=O)O)=C(CSc4nnnn4C)CS[C@H]23)c2ccc(O)cc2)cn1` [Cefpiramide], the growth came to 0.2668 ± 0.0012 in experiment [1]; 0.3183 ± 0.00044 with E. coli TESEC Mtb Alr [2] (setting [5]); 0.245 ± 0.0057 in the experiment on E. coli TESEC Mtb Alr [2] (setting [6]); 0.217 ± 0.015 with E. coli TESEC Mtb Alr [2] (setting [7]); 0.208 ± 0.027 in the experiment with E. coli TESEC Mtb Alr [2] (setting [8]); 0.135 ± 0.0067 with E. coli TESEC Mtb Alr [2] (setting [9]). The growth in the experiment with E. coli TESEC Mtb Asd (setting [10]) was determined as 0.356 ± 0.063; in the experiment with E. coli TESEC Mtb Asd (setting [11]), 0.375 ± 0.077; in experiment [3] it was 0.584 ± 0.046; with E. coli TESEC Mtb Alr [4] (setting [12]), 0.419 ± 0.016; with E. coli TESEC Mtb Alr [4] (setting [13]), 0.3403 ± 0.00045.
